A selection: hits, their analogues and other compounds. The true share with any hit is near 21%.
IL-1B inflam inh: blocks inflammasome-driven IL-1 beta release | 360,000 tested, 4.7% active | THP-1 LPS/ATP IL-1B secretion, AlphaLISA, 16 h; active compounds read low | activity change, % at 57.5 µM; in the data active = activity change below about -50%; inconclusive = mostly about -30% to -49%
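Secreted IL-1B measured by AlphaLISA bead assay after 16 h compound exposure of THP-1 cells; compounds (final up to 57.5 uM) added 1 h before LPS (250 ng/mL) and ATP (1.25 mM) stimulation; lower signal means less secretion.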
DT40 TDP1 no CPT: qHTS for Inhibitors of human tyrosyl-DNA phosphodiesterase 1 (TDP1): qHTS in cells in absence of CPT; DT40 Tdp1-/- hTDP1 cells, no CPT, ATP luminescence, 48 h; Potency, µM (top dose mostly 46.2 µM), usual class: inhibitors; 420,000 tested, 15% active; AID 686978, 2013; note: nearly all actives have a fitted effect of over 55% in size
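Growth of hTDP1-complemented DT40 Tdp1-knockout cells is measured by ATP luminescence after at least 48 hr compound exposure at 37 °C, with DMSO substituting for the 20 nM CPT used in the parallel screen.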
RORg inh: ROR gamma (mouse) transcription inhibition | 310,000 tested, 5.4% active | P51450 | Drosophila S2 Gal4-RORgamma UAS-luciferase reporter, 20 h | Potency, µM (series often up to 53.6 µM), usual class: inhibitors; note: nearly all actives have a fitted effect of over 60% in size
Target sequence (P51450 whole entry, looked up, the tested form may be a part): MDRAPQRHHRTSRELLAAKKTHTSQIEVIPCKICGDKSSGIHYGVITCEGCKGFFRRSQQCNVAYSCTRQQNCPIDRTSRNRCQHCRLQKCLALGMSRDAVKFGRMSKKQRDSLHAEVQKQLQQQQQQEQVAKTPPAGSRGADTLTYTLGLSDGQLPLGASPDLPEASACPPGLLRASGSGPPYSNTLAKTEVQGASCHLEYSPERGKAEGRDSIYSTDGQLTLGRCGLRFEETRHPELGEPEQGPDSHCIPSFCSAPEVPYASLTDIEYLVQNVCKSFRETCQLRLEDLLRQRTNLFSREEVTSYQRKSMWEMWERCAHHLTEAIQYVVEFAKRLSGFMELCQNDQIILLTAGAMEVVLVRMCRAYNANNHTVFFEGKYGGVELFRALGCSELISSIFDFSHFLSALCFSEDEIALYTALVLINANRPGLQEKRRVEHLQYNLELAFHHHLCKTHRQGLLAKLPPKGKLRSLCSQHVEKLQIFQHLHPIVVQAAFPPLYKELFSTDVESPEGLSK
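Drosophila Schneider cells stably carrying a metallothionein-driven Gal4 DBD–ROR gamma fusion and a UAS-Photinus luciferase reporter were exposed to compound for 1 hr, then induced with copper sulfate (700 uM final) for 20 hr at ambient temperature before luminescence reading.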
ELG1 DNA repair: inhibitors of ELG1-dependent DNA repair in HEK293T cells | HEK293T ELG1-luciferase reporter, luminescence, 16 h; DNA damage induced by 5-fluorouridine | Potency, µM (doses to about 46.1 µM), most hits filed as inhibitors | 330,000 tested, 2.3% active | AID 504467; note: nearly all actives have a fitted effect of over 55% in size
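DMSO vehicle served as the neutral condition. Each well held 2,000 cells given 5-fluorouridine plus compound; after 16 hr at 37 °C/5% CO2, ONE-Glo was added and luciferase measured 30 min later.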
Gal4-VP16 FLuc: Gal4-VP16 reporter inhibition counter-screen; Drosophila S2 Gal4-VP16 UAS-luciferase, luminescence, 20 h; Potency, µM (series often up to 53.6 µM), usual class: inhibitors; 310,000 tested, 3.5% active;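 note: Gal4-VP16 expression switched on by copper sulfate through the metallothionein promoter; nearly all actives have a fitted effect of over 50% in size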
DT40 TDP1 CPT: growth inhibition of DT40 Tdp1-/-;hTDP1 cells with camptothecin (screen for TDP1 inhibitors); AID 686979; Potency, µM (doses to about 46.2 µM), actives largely listed as inhibitors; chicken DT40 Tdp1-/-;hTDP1 cells + 20 nM CPT, ATP luminescence, 48 h; 420,000 tested, 12% active; note: nearly all actives have a fitted effect of over 55% in size
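Chicken DT40 Tdp1-/- cells stably complemented with human TDP1 were seeded at 400 cells/well in medium containing 20 nM camptothecin, exposed to pin-transferred compounds, and grown at 37 °C for at least 48 hr. Viability was read as ATP luminescence.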
Of the large screens only hits and unclear results are named; the others gave an inactive call. Unless noted, calls come from the whole dose curve; as a rule, active = well fitted curve in the direction sought with a large enough effect; inconclusive = small, poorly fitted or top-dose-only effect, or another doubt; inactive = no such curve, though single readings can be large; an effect the other way counts as inactive or inconclusive.

O=C(COC(=O)c1cccc(Br)c1)NCc1ccco1	none (no result: RORg inh, Gal4-VP16 FLuc)
CCOC(=O)C1=C(N)Oc2ccc3ccccc3c2C1c1ccc(O)cc1 (stereo unspecified)	DT40 TDP1 no CPT inconclusive, DT40 TDP1 CPT inconclusive
COc1ccc(-c2cc3nc(-c4ccccc4)cc(N4CCCC(O)C4)n3n2)cc1 (stereo unspecified)	IL-1B inflam inh inconclusive, DT40 TDP1 no CPT 11.6µM, ELG1 DNA repair 16.4µM, DT40 TDP1 CPT 16.4µM
COc1cc2c(cc1NC(=O)COc1cc(C)ccc1C)oc1ccccc12	none (no result: IL-1B inflam inh, RORg inh, ELG1 DNA repair, Gal4-VP16 FLuc)
CCN(CC)CCC(c1ccc(N(C)C)cc1)c1c(OC)cc(OC)c2c1OC(=O)CC2c1ccc(N(C)C)cc1 (stereo unspecified)	none (no result: IL-1B inflam inh, DT40 TDP1 no CPT, ELG1 DNA repair, DT40 TDP1 CPT)
CC(C)Oc1ccc(Cn2c(-c3ccco3)n[nH]c2=S)cc1	RORg inh 2.82µM, Gal4-VP16 FLuc 4.47µM
CCc1cc2c(nc1CC)CCN(CC/C(C)=N/O[C@@H](C)CN1CCCc3nc(C)c(C)cc31)C2	none (no result: IL-1B inflam inh, DT40 TDP1 no CPT, ELG1 DNA repair, DT40 TDP1 CPT)
COc1ccc(C2=NN(C(=O)CSc3ncccn3)C(c3cccc(OC)c3OC)C2)cc1 (stereo unspecified)	DT40 TDP1 no CPT inconclusive, ELG1 DNA repair inconclusive, DT40 TDP1 CPT inconclusive
Cc1ccc(-c2cn(-c3ccccc3)c(SCC(=O)NC3CCS(=O)(=O)C3)n2)cc1C (stereo unspecified)	DT40 TDP1 no CPT inconclusive, RORg inh 13µM, ELG1 DNA repair inconclusive, Gal4-VP16 FLuc inconclusive, DT40 TDP1 CPT inconclusive
Cn1c(COc2ccccc2)nnc1SCCSc1nnc(COc2ccccc2)n1C	DT40 TDP1 no CPT inconclusive, DT40 TDP1 CPT inconclusive
CCCCn1c(/C=C/c2ccco2)nc2ccccc21	DT40 TDP1 no CPT inconclusive, RORg inh 13µM, ELG1 DNA repair inconclusive, Gal4-VP16 FLuc inconclusive, DT40 TDP1 CPT 18µM
Cn1c(COc2ccc(Br)cc2)nnc1SC1CCc2ccccc2C1=O (stereo unspecified)	DT40 TDP1 no CPT inconclusive, RORg inh 22.4µM, ELG1 DNA repair inconclusive, Gal4-VP16 FLuc inconclusive, DT40 TDP1 CPT inconclusive
S=c1[nH]nc(CCSCc2ccccc2)n1-c1ccccc1	DT40 TDP1 no CPT inconclusive, RORg inh 2.82µM, DT40 TDP1 CPT inconclusive
COCCCNC(=S)NNC(=O)c1csc(C)n1	DT40 TDP1 no CPT inconclusive
COc1cc(NC(C)=O)ccc1NC(=O)c1cc2ccccc2o1	DT40 TDP1 no CPT inconclusive, ELG1 DNA repair inconclusive, DT40 TDP1 CPT inconclusive
Cc1ccc(C(=O)C2CCN(S(=O)(=O)c3ccc(C(=O)O)cc3)CC2)cc1	none
COc1cccc(C(=O)Nc2ccc(NC(=O)c3cc4ccccc4o3)c(OC)c2)c1	none
CCN(CC)c1ccc(C(=O)NNC(=O)CCl)cc1	IL-1B inflam inh inconclusive, DT40 TDP1 no CPT inconclusive, DT40 TDP1 CPT 16µM
Cc1ccc(-n2ncc(C(=O)NCCN3CCc4ccccc4C3)c2C2CCNCC2)cc1C	DT40 TDP1 no CPT 21µM, DT40 TDP1 CPT 21µM (no result: IL-1B inflam inh, RORg inh, ELG1 DNA repair, Gal4-VP16 FLuc)
COc1ccc(/C=N/NC(=O)CCn2nc(C)cc2C)cc1O	none
O=C1c2cc(Cl)ccc2-c2c(O)cc(Cl)cc21	IL-1B inflam inh -74.4, DT40 TDP1 no CPT 14.6µM, DT40 TDP1 CPT inconclusive (no result: RORg inh, ELG1 DNA repair, Gal4-VP16 FLuc)
CCCCC(=O)Nc1ccc2c(c1)nc(CN1CCN(C(=O)OCC)CC1)n2C	ELG1 DNA repair inconclusive, DT40 TDP1 CPT inconclusive
COC(=O)[C@@H]1CCCN1Cc1ccc2c(c1)CN(Cc1ccc3c(c1)OCCO3)CCO2	none (no result: IL-1B inflam inh, RORg inh, ELG1 DNA repair, Gal4-VP16 FLuc)
Cc1cc(C(=O)COC(=O)c2nn(C)c(=O)c3ccccc23)c(C)n1C	none (no result: RORg inh, ELG1 DNA repair, Gal4-VP16 FLuc)
